In PubChem BioAssay (EPA / NIEHS):
Calls of active or inactive are those of the source. The calls were made as follows: active = hit-call score of the fitted dose curve at least 0.9, where 1 is the maximum; inactive = score below 0.9.

Test: ATG_M_19_CIS: Attagene CIS-FACTORIAL HepG2 Assay for M19 Transcription Factor (Internal Marker) (AID 2282939)
Conditions: HepG2 Attagene CIS-FACTORIAL M19 internal marker reporter; actives raise or lower the signal
Description: ATG_CIS is a cell-based, multiplexed-readout assay that uses HepG2, a human liver cell line, with measurements taken at 24 hours after chemical dosing in a 24-well plate.ATG_M_19_CIS is one of 52 assay component(s) measured or calculated from the ATG_CIS assay. It is designed to make measurements of mRNA induction, a form of inducible reporter, as detected with fluorescence intensity signals by Reverse transcription polymerase chain reaction (RT-PCR) and Capillary electrophoresis technology.Data from the assay component ATG_M_19_CIS was analyzed into 1 assay endpoint. This assay endpoint, ATG_M_19_CIS, was analyzed with bidirectional fitting relative to DMSO as the negative control and baseline of activity. Using a type of inducible reporter, measures of mRNA for gain or loss-of-signal activity can be used to understand the background control at the transcription factor-level as they relate to the gene . Furthermore, this assay endpoint can be referred to as a secondary readout, because this assay has produced multiple assay endpoints where this one serves a background control function. To generalize the intended target to other relatable targets, this assay endpoint is annotated to the background measurement intended target family, where the subfamily is internal marker.
Human liver HepG2 cells are transiently transfected with multiple reporter transcription units (MRTUs) in 6-well plates using FuGene 6 reagent (Roche; 3 ml FuGene/1 mg DNA). The MRTU constructs are regulated by a cis-regulating element (promoter). […] A major difference between the CIS and TRANS system is that in CIS activities of endogenous TFs are measured, whereas the TRANS assay evaluates changes in activities of exogenous, chimeric NR-Gal4 proteins. […] At the end of 24 hour incubation, total RNA was isolated using TriZol reagent (Invitrogen). The isolated RNA is then reverse-transcribed using oligo(dT) primer and Mo-MLV reverse transcriptase (Invitrogen) with DNAse I (Ambion) treatment for 30 min. The one-tenth of the produced cDNA was amplified by PCR using Taq DNA polymerase (Invitrogen) and two reporter sequence-specific primers. The PCR products were fluorescently labeled by primer extension with 6-arboxyfluorescein (6-FAM) 5'-labeled reporter sequence-specific primer (2 min at 95 C, 20 s at 68 C and 10 min at 72 C) and these products were digested with 5U of HpaI (New England Biolabs) for 2h at 37 C. The fragments were purified using Qiaquick PCR columns (Qiagen), analyzed on an ABI 3130xL genetic analyzer (Applied Biosystems) with peak positions identified by using a set of X-rhodamine (ROX)-labeled MapMarker1000 molecular weight standards (BioVentures). The raw capillary electrophoresis data was processed using Attagraph software (Attagene).
For `OCCCC(F)(F)C(F)(F)C(F)(F)C(F)(F)C(F)(F)C(F)(F)C(F)(F)C(F)(F)F`, the outcome was “inactive”.
In the case of `O=S(=O)(O)CCC(F)(F)C(F)(F)C(F)(F)C(F)(F)C(F)(F)C(F)(F)C(F)(F)C(F)(F)F`, the outcome is reported as “inactive”.
In the case of `CC(C)(C)C(=O)C1C(=O)c2ccccc2C1=O`, the outcome is reported as “inactive”.
For `CCC(=O)OC(C)c1ccccc1` (stereo not given), the outcome was “inactive”.
For `OCC(O)CC(F)(F)C(F)(F)C(F)(F)C(F)(F)C(F)(F)C(F)(F)C(F)(F)C(F)(F)F` (stereo not given), the outcome was “inactive”.
For `F[Si-2](F)(F)(F)(F)F`, the outcome was “inactive”.
For `CN(C)C(C)(C)CO`, the outcome was “inactive”.
For `O=C(O)C(F)(F)OC(F)(F)C(F)(F)OC(F)(F)C(F)(F)OC(F)(F)F`, the outcome was “inactive”.
For `Brc1nc2ccccc2s1`, the outcome was “inactive”.
For `CC(C)CC=C(C=O)c1ccccc1`, the outcome was “inactive”.
With `CN1CN(C)CN(C)C1` the outcome was “inactive”.
With `O=C(O)CCC(F)(F)C(F)(F)C(F)(F)F` the outcome was “inactive”.
With `O=C1C=CC(=O)N1c1ccc(Cc2ccc(N3C(=O)C=CC3=O)cc2)cc1` the outcome was “inactive”.
For `CC(C)=CCCC(C)O` (stereo not given), the outcome was “inactive”.
With `CCOC(=O)C1CC(=O)C(=C(O)C2CC2)C(=O)C1` (stereo not given) the outcome was “inactive”.
In the case of `CC(=O)C=O`, the outcome is reported as “inactive”.
In the case of `CO[Si](C)(CCC(F)(F)C(F)(F)C(F)(F)C(F)(F)C(F)(F)C(F)(F)F)OC`, the outcome is reported as “inactive”.
In the case of `CCOC(OCC)OCC`, the outcome is reported as “inactive”.
With `NCC(F)(F)C(F)(F)C(F)(F)C(F)(F)C(F)(F)C(F)(F)F` the outcome was “inactive”.
In the case of `O=C=Nc1cccc2c(N=C=O)cccc12`, the outcome is reported as “inactive”.
In the case of `Cc1ccc(S(=O)(=O)C(I)I)cc1`, the outcome is reported as “inactive”.
With `N#Cc1ccccc1O` the outcome was “inactive”.
In the case of `O=C(c1ccccc1)c1ccc(Cl)cc1`, the outcome is reported as “inactive”.
In the case of `OCCCc1cccnc1`, the outcome is reported as “inactive”.
With `CCN(CCO)S(=O)(=O)C(F)(F)C(F)(F)C(F)(F)C(F)(F)C(F)(F)C(F)(F)C(F)(F)C(F)(F)F` the outcome was “inactive”.
With `CCN(CC)c1ccc(C=O)cc1` the AC50 was 25.8 µM (active).
For `O=C=NCc1cccc(CN=C=O)c1`, the outcome was “inactive”.
In the case of `CCN=C1C=CC(=C(c2ccc(N(CC)CC)cc2)c2ccc(N(CC)CC)cc2)c2ccccc21`, the outcome is reported as “inactive”.
For `Nc1c(Br)cc([N+](=O)[O-])cc1Br`, the outcome was “inactive”.
For `CCCCOC(=O)[C@H](C)O`, the outcome was “inactive”.
In the case of `Brc1ccccn1`, the outcome is reported as “inactive”.
In the case of `CCOCOCC`, the outcome is reported as “inactive”.
With `CC(C)CCCC(C)CCO` (stereo not given) the outcome was “inactive”.
For `CSc1ccc(O)cc1C`, the outcome was “inactive”.
In the case of `CCCCCC/C=C/CCCCCCCC(=O)O`, the outcome is reported as “inactive”.
In the case of `CCOCN(C(=O)CS(=O)(=O)O)c1c(C)cccc1CC`, the outcome is reported as “inactive”.
With `C=C(C)CCCC` the outcome was “inactive”.
In the case of `O=C(Cl)C(F)(F)C(F)(F)C(F)(F)C(F)(F)C(F)(F)C(F)(F)C(F)(F)F`, the outcome is reported as “inactive”.
With `CCOC(=O)CCC(C)=O` the outcome was “inactive”.
For `COCCOCCC[Si](C)(O[Si](C)(C)C)O[Si](C)(C)C`, the outcome was “inactive”.
